In all, about 13,000 compounds were measured (“IFI”: median about 4, highest 2% from about 17 on). Only a selection was taken, and the highest values are over-represented in it overall.
Assay: GSK_TCMDC: Inhibition Frequency Index (IFI). The number of non-kinase HTS assays where a compound showed > 50 % inhibition, expressed as a percentage of the number of such assays in which the compound was tested
Type: functional

SMILES | IFI [%]
CC1(C)N=C(N)N=C(N)N1OCCCCON1C(N)=NC(N)=NC1(C)C | 1.44
Cc1nc(-c2cccc(Nc3nccc(NCC(O)c4ccccc4C)n3)c2)cs1 (stereo not drawn) | 13.6
COc1ccc(CNCc2ccc(-c3cccc(-c4nc5cc(C(F)(F)F)ccc5[nH]4)c3)cc2)cc1 | 14.3
CCCNS(=O)(=O)c1ccc(NC(=O)C(C)Oc2ccc([N+](=O)[O-])cc2)cc1 (stereo not drawn) | 17.5
O=C(Nc1ccc(Cl)cc1C(=O)Nc1cccc(F)c1)c1ccc([N+](=O)[O-])cc1 | 1.43
O=S(=O)(NCCN1CCCC1)c1cccc(-c2ccc(CNCc3ccccc3)cc2)c1 | 5.88
O=C(c1cccc(Br)c1)N1CCN(c2ccc([N+](=O)[O-])c(NC3CC3)c2)CC1 | 4.2
NC[C@H](CC1CCCCC1)NC(=O)c1ccc(-c2ccnc3[nH]ccc23)s1 | 22.2
Cc1cccc(-c2cccc(CNc3nc(NCCc4ccc(O)cc4)nc(N4CCNCC4)n3)c2)c1 | 12.7
O=C(Cc1cccc(O)c1)Nc1ccc(-c2cccc(-c3nc4cc(C(F)(F)F)ccc4[nH]3)c2)cc1 | 8.93
Cc1cc(=NN=Cc2ccccc2F)c2cc(F)ccc2[nH]1 | 0
Oc1ccc(CCCNc2nc(NCc3cccc4ccccc34)nc(N3CCNCC3)n2)cc1 | 7.69
Cc1nnc2sc(-c3cccc(NC(=O)c4ccc(N5CCCCC5)c([N+](=O)[O-])c4)c3)nn12 | 1.47
Cc1cc(N[C@@H](Cc2ccccc2)C(=O)NCc2cccc(F)c2)nc(NCCOc2ccccc2)n1 | 6.98
Cc1cccc2nc(-c3ccc(-c4ccc(CN5CCCC(N)C5)cc4)s3)[nH]c12 (stereo not drawn) | 5.56
c1ccc2c(NCCCCCCNc3ccnc4ccccc34)ccnc2c1 | 4.55
COc1ccc(NCCCNc2ccnc3ccccc23)cc1 | 17.5
CN(C)CCNC(=O)c1ccc(-c2cnc3ccc(NCc4ccc(Cl)c(Cl)c4)nn23)cc1 | 9.02
COc1ccc(COc2cc(NCCCN)nc3ccccc23)cc1 | 0
Cn1c(=O)c2cc(C(=O)NCCCN3CCCCCC3)sc2c2ccccc21 | 3.23
CCC(C)Oc1ccc(CCCON2C(N)=NC(N)=NC2(C)C)cc1 (stereo not drawn) | 5.76
Cn1c(N=C2NC3(c4ccccn4)NC(=Nc4nc5ccccc5n4C)NC3(c3ccccn3)N2)nc2ccccc21 (stereo not drawn) | 3.6
COc1cc2ccccc2c(OC)c1CNCCCCCCNCc1c(OC)cc2ccccc2c1OC | 12.9
FC(F)(F)c1ccc2[nH]c(-c3ccc(-c4cccc(CNCc5ccccc5)c4)cc3)nc2c1 | 12.5

SMILES | IFI [%]
CCCCCCOc1ccc(C(=O)NCCCC2CCCN(CCCCCNC(=O)C=Cc3ccc(Cl)c(Cl)c3)C2)cc1 (stereo not drawn) | 6.87
COc1cc(CC2c3cc(O)c(Cl)cc3CCN2C)c(OC)cc1C (stereo not drawn) | 2.13
COc1cc2nc(N3CCC(CNCc4ccc(-c5ccc(C(F)(F)F)cc5)cc4)CC3)nc(N)c2cc1OC | 17.1
O=C(NC1CC1)c1cnc(N2CCC(Cc3ccccc3)CC2)c(Cl)c1 | 9.52
Cc1cccc2nc(-c3ccc(-c4ccc(NC(=O)Nc5ccc(Cl)cc5)cc4)s3)[nH]c12 | 5.94
N#Cc1cccc(Nc2nccc(NCC(O)c3ccccc3C(F)(F)F)n2)c1 (stereo not drawn) | 19.2
CC(C)(C)c1ccc(CN2CCC(CNC(=O)c3cc(-c4cccc(Cl)c4)cs3)C2)cc1 (stereo not drawn) | 12.2
CC(C)C(=O)NC(c1ccc(N(C)C)cc1)c1cc(Cl)c2cccnc2c1O (stereo not drawn) | 5.38
O=C(Nc1ccc([N+](=O)[O-])cc1)Nc1cc(OCC(F)(F)F)cc(OCC(F)(F)F)c1 | 9.6
CN(c1ccccc1)S(=O)(=O)c1cccc(NC(=O)c2ccc(-n3ccnc3)c([N+](=O)[O-])c2)c1 | 17.2
CC(C)N1CCN(C(CN2CCN(CCCOc3cccc(F)c3)CC2)c2ccc(F)cc2)CC1 (stereo not drawn) | 6.2
COc1ccc(CNC(=O)Nc2cc3cc(-c4ccc(CN5CCCC5)cc4)ccc3n3c(C)nnc23)cc1 | 13.5
CN1CCN(c2ccc(Nc3ncc([N+](=O)[O-])c(Nc4ccccc4O)n3)cc2)CC1 | 6.99
COc1ccc(C(=O)Nc2ccc(Cl)cc2C(=O)Nc2ccncc2)cc1 | 1.35
CC(=O)Nc1cc(C(=O)Nc2cccc(-c3cccc(-c4nc5cccc(C)c5[nH]4)c3)c2)ccc1C | 5.88
CCNC(C)(C)CN(Cc1ccc(-c2ccc(C(F)(F)F)cc2)cc1)C(=O)Cn1c(CCc2cccc(F)c2F)nc(=O)c2ccccc21 | 6.94
CCOc1ccc2nc3cc([N+](=O)[O-])ccc3c(N)c2c1 | 6.34
NCc1cccc(-c2ccc3ccnc(N)c3c2)c1 | 2.86
CC(C)Oc1cc2c(cc1NS(=O)(=O)c1ccc(-c3ccc(Cl)cc3)cc1)CCN(C)CC2 | 12.4
CCn1c(-c2nonc2N)nc2c(-c3cccc(NC(=O)Nc4ccc(C#N)cc4)c3)ncc(OCCCN)c21 | 15.7
O=C(NCC1Cc2cc(Oc3ccccc3)ccc2O1)c1ccc([N+](=O)[O-])o1 (stereo not drawn) | 17.9
N=C(/N=C(/NCCCCCCN/C(=N/C(=N)NCc1ccc(Cl)c(Cl)c1)N1CCCCC1)N1CCCCC1)NCc1ccc(Cl)c(Cl)c1 | 18.8
Cc1cc(C)c2ncc(C(=O)O)c(O)c2c1 | 1.46
CCCCCc1ccc(NC(=O)Nc2ccc(Cn3ncc(N4CCCNCC4)c(Cl)c3=O)cc2)cc1 | 9.09

SMILES | IFI [%]
N#CCOc1c(C2CCN(CCCCNC(=O)c3ccc(-c4ccc(C(F)(F)F)cc4)cc3)CC2)ccc2c1CCCC2 | 7.08
CCCCOc1cc(CNCCCCCCNCc2cc(OCCCC)cc3ccccc23)c2ccccc2c1 | 12.5
CC(=O)Nc1ncc(C(=O)Nc2cccc(-c3cccc(-c4nc5cc(C(F)(F)F)ccc5[nH]4)c3)c2)s1 | 5.41
Oc1ccc(CCNCCCCNCCc2ccc(Cl)cc2)cc1O | 6.12
O=C(Nc1ccc2ccccc2c1)c1ccc(CN2CCC(Cc3ccccc3)CC2)cc1 | 6.21
Cc1cc(=O)c(-c2ccc(Oc3cccc(OC(F)(F)F)c3)cc2)c(C)[nH]1 | 3.76
COc1ccccc1C1CCN(C2CCC(NC(=O)c3cc4cc(C(C)C)ccc4[nH]3)CC2)CC1 (stereo not drawn) | 18
Clc1ccc(CNc2ccnc(NCc3cccnc3N3CCCC3)n2)c(Cl)c1 | 16.7
c1ccc(CNCc2cccc(-c3ccc(-c4nc5ccccc5[nH]4)s3)c2)cc1 | 3.92
CCNc1cc(C)nc(Nc2ccc(NC(=O)c3ccccc3Cl)cc2)n1 | 11.3
Cc1nc2nc(N)nc(N)c2c(C)c1Cc1ccc([N+](=O)[O-])cc1 | 1.6
Cc1cc(N[C@@H](CC(C)C)C(=O)NCc2cccc(F)c2)nc(NCCc2ccccc2)n1 | 17.1
OC(CNc1ccnc(Nc2ccc(Cl)cc2)n1)c1ccccc1C(F)(F)F (stereo not drawn) | 14.4
COC(=O)c1cccc(CNCc2ccc(-c3ccc(-c4nc5cccc(C)c5[nH]4)s3)cc2)c1 | 7.55
O=C(Cn1c(CCc2cccc(F)c2F)nc(=O)c2ccccc21)N(Cc1ccc(-c2ccc(C(F)(F)F)cc2)cc1)C1CCN(C2=NCCS2)CC1 | 12.5
CC(=O)Nc1nc(C(=O)Nc2ccc(-c3cccc(-c4nc5cc(C(F)(F)F)ccc5[nH]4)c3)cc2)cs1 | 6.03
COc1cccc(NC(=O)Nc2ccc(C)c(-c3ccc(C(=O)Nc4ccncc4)cc3)c2)c1 | 26.8
NC(=O)c1ccccc1Nc1nc(Nc2cc[nH]n2)ncc1Cl | 0
COc1cccc(OC)c1OCCCON1C(=N)N=C(N)NC1(C)C | 2.9
N#Cc1cccc(Nc2nccc(NCC(O)c3cccc(C(F)(F)F)c3)n2)c1 (stereo not drawn) | 10.4
Nc1cccc(-c2ccc3ccnc(N)c3c2)c1 | 5.56
CC(N)(Cc1ccc(O)cc1)c1nnn[nH]1 (stereo not drawn) | 0
Cc1cccc(C(O)CNc2ccnc(Nc3cccc(-c4csc(C)n4)c3)n2)c1 (stereo not drawn) | 13.6
Nc1ncc(-c2ccc(NC(=O)Nc3cc(C(F)(F)F)ccc3F)cc2)c(N)n1 | 0

SMILES | IFI [%]
O=C(Nc1ccc(F)c(C(F)(F)F)c1)NC1CCN(CCCCCNC(=O)C2CC2c2ccc(Cl)c(Cl)c2)CC1 (stereo not drawn) | 18.5
CN1CCC(NCc2cccc(-c3nn(C)c4nc(NC5CCCC5)ncc34)c2)CC1 | 9.09
Nc1cccc(CNCc2ccc(-c3cccc(-c4nc5cc(C(F)(F)F)ccc5[nH]4)c3)cc2)c1 | 15.2
COc1cc(C(=O)N2CCOC(CCN3CCC[C@H]3C(=O)Nc3ccccc3)(c3ccc(Cl)c(Cl)c3)C2)cc(OC)c1OC (stereo partly drawn) | 4.83
O=C(N[C@H]1CCN(Cc2ccc(OCCN3CCNCC3)c(Br)c2)C1)c1ccc(Cl)c(Cl)c1 | 6.9
COc1cccc(-c2cccc(-c3ccc(NC(=O)c4ccc([N+](=O)[O-])o4)cc3)n2)c1 | 9.52
NC(=O)C1CCN(Cc2ccc(-c3cccc(-c4nc5cc(F)ccc5[nH]4)c3)cc2)CC1 | 0
Oc1ccc(CCNc2nc(NCCCOc3ccccc3-c3cccnc3)nc(N3CCNCC3)n2)cc1 | 6.9
Cc1cc(N[C@@H](CC(C)C)C(=O)NCc2cccc(F)c2)nc(NCC2CCCCC2)n1 | 18.6
O=C(NC1CCN(CC2(c3ccccc3F)CCCC2)CC1)c1cc[nH]n1 | 0
CN1CCN(CCc2ccc3nc(-c4csc(Cc5cc(Cl)ccc5OCc5ccccc5)n4)[nH]c3c2)CC1 | 10.2
CCCCNC(=N)c1ccc(OCCCCCOc2ccc(C(=N)NCCCC)cc2)cc1 | 2.26
COc1cc(NCCCNCC2c3ccccc3Oc3ccccc32)nc2ccccc12 | 20.8
CCCCCCCN1CC[C@@H](CCCc2ccnc3ccc(OCCCCNC(N)=O)cc23)[C@@H](CC)C1 | 8.76
CC(C)COc1ccc(Cl)cc1Cc1ccc(-c2nc3cc(CCN4CCCC4)ccc3[nH]2)o1 | 22.2
CCN(CC)CCN(Cc1ccc(-c2ccc(C(F)(F)F)cc2)cc1)C(=O)Cn1c(/C=C/c2ccco2)nc(=O)c2ccccc21 | 5.52
CC(C)Oc1ccc(CCCON2C(=N)N=C(N)NC2(C)C)cc1 | 5.63
CCn1c(-c2nonc2N)nc2c(-c3cccc(NC(=O)Nc4ccccc4Cl)c3)ncc(OCCCN)c21 | 18.2
CCCNCc1ccc(-c2ccc(CN(CCOC)C(=O)c3cccc(C#N)c3)cc2)nc1 | 0.7
CCC(C)c1cccc(C(C)CC)c1OCCCON1C(N)=NC(N)=NC1(C)C (stereo not drawn) | 24.1
CC(C)N1CCN(C(CN2CCN(CCCOc3ccc4ccccc4c3)CC2)c2ccc(F)cc2)CC1 (stereo not drawn) | 9.85

Reference: ChEMBL document CHEMBL1157539, “Thousands of chemical starting points for antimalarial lead identification” (Nature, 2010)
